This note sets out measurements from PubChem BioAssay AID1851 (National Center for Advancing Translational Sciences (NCATS), 2009).

In all, about 16,000 compounds went through this assay and about 2,600 (16%) were called active. Not shown: some 20% with an inconclusive outcome. Calls come from the whole dose curve; as a rule, active = well fitted curve in the direction sought with a large enough effect; inconclusive = small, poorly fitted or top-dose-only effect, or effect the other way; inactive = no such curve, though single readings can be large or run the other way. Not all results are given here.
% is set by controls: 0 for no effect and ±100 for the full control effect.

In this experiment the target is Cytochrome P450 2D6 (Homo sapiens) (UniProt P10635). The experiment is described as follows: Cytochrome panel assay with activity outcomes. The following applies: recombinant CYP, pro-luciferin dealkylation, luminescence, p450-cyp2d6; series mostly up to 57.1 µM; activity, negative = inhibition: at the top concentration.
Cytochrome P450 2D6 (Homo sapiens), sequence (P10635 whole entry, looked up): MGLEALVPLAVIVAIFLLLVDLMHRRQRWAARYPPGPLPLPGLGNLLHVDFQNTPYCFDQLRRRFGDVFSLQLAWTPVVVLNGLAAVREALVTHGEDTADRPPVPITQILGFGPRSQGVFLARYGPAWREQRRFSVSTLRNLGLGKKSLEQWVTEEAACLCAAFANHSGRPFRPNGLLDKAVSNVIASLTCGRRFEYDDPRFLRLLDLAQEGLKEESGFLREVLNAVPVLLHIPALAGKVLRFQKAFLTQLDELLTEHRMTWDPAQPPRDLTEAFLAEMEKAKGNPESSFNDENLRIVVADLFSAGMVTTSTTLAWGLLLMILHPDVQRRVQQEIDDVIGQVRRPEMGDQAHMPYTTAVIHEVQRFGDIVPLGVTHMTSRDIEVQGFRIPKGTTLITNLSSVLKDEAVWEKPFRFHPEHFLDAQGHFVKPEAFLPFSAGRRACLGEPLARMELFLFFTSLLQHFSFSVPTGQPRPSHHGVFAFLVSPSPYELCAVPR
On to `COc1cc2c3cc1Oc1c(OC)c(OC)cc4c1[C@@H](Cc1ccc(O)c(c1)Oc1ccc(cc1)C[C@@H]3N(C)CC2)CN(C)C4`, for which the activity, negative = inhibition was 2.38% [at 11.4 µM] (inactive). The same measure, in the same setting: the same measure for `Nc1nc2c(c(=O)[nH]1)CN(CCCN1CCOCC1)CN2`: 0.904% [at 11.4 µM] (inactive); for `CN1CCN(c2ncc3nc(-c4ccc(F)cc4)c(=O)n(Cc4cccs4)c3n2)CC1`: -9.25% (inactive); for `O=C(O)c1cccc2cccc(-c3cccc4cccc(C(=O)O)c34)c12`: -12.7% [at 11.4 µM] (inactive). Turning to `O=c1c2ccccc2sc2c(CO)ccc(NCCN3CCCCC3)c12`, the AC50 was 1.26 µM (active). Regarding `O=C(c1ccco1)N1CCN(C(=O)c2nn3cccnc3c2Cl)CC1`, the “activity, negative = inhibition” value was 0.557% (inactive). Still for that read-out and setting: as for `Cc1cc(NS(=O)(=O)c2ccc(NC(=O)CN3C(=O)c4ccccc4C3=O)cc2)nc(C)n1`, the figure is -5.29% (inactive).

As for `Cc1nc(NC(=O)c2ccco2)sc1-c1csc(Nc2ccc(Cl)cc2Cl)n1`, the “activity, negative = inhibition” value was -25.3% (inactive). On the same count and under the same terms, as for `COc1cc(CC(=O)OC2CCOC2=O)cc(OC)c1OC` (stereo not drawn), the figure is 2.51% (inactive). As for `COc1ccc(CCn2c(=N)c(C(=O)NCc3ccco3)cc3c(=O)n4ccccc4nc32)cc1`, the AC50 is 1.12 µM (active).

Regarding `CN1CCN(c2nc(-c3ccoc3)nc3ccccc23)CC1`, the AC50 is 15.8 µM (active). On to `Cc1ccccc1NC1=NC(=S)N(c2ccccc2)C12CCOC(C)(C)C2` (stereo not drawn), for which the “activity, negative = inhibition” value is 0.784% (inactive). Take `CCCc1nn2c(=O)c(C(c3ccc(C)cc3)c3c(O)nc4sc(CCC)nn4c3=O)c(O)nc2s1`: the “activity, negative = inhibition” value was 3.03% (inactive). Same read-out and setting: as for `CCNc1ncc2nc(-c3ccc(OC)cc3)c(=O)n(Cc3cccs3)c2n1`, the figure is -0.478% (inactive); as for `C=CCN1C(=O)CN=C1Nc1ccccc1`, 2.01% (inactive); as for `CCCN(CCC)S(=O)(=O)c1ccc(C(=O)O)cc1`, 1.42% [at 25.6 µM] (inactive). Regarding `CCc1cc2c(nc1CC)CCN(CC/C(C)=N/O[C@@H](C)c1cn([C@H](CO)Cc3ccccc3)nn1)C2`, the activity, negative = inhibition is 2.14% [at 11.4 µM] (inactive). As for `CC(C)(C)c1ccccc1OCCN1CCCC1`, the AC50 is 5.62 µM (active). Turning to `CN(C(=S)Nc1ccccc1F)C1(c2ccccc2Cl)CCCCC1=O` (stereo not drawn), the “activity, negative = inhibition” value was -6.2% (inactive). The same measure, in the same setting: the same measure for `COc1ccccc1-c1ccc2ncnc(N3CCOCC3)c2c1`: -15.7% (inactive).

Turning to `COc1ccc(COC(=O)N/N=C2/C[C@@H](O)[C@@H](O)[C@@H]3[C@@H]4C(=O)N([C@@H](C)c5ccccc5)C(=O)[C@H]4CC[C@H]23)cc1`, the activity, negative = inhibition is -3.9% [at 11.4 µM] (inactive). Turning to `COc1ccc(S(N)(=O)=O)cc1C(=O)NCCCN1CCN(c2ccc(C)cc2)CC1`, the “activity, negative = inhibition” value was 5.97% (inactive). Still for that read-out and setting: the same measure for `O=[N+]([O-])c1ccc(N2CCCC2)cc1N1CCCC1`: -17.6% (inactive). The same measure, in the same setting: as for `Cc1ccc(Oc2ncc(CN3CCOCC3)s2)cc1`, the figure is -14.5% (inactive); as for `Cc1c(/C=N/NC(=O)c2ccc3c(c2)OCO3)cnn1C`, -7.96% (inactive); as for `O=C(O)c1cccc(OCCO)c1`, 5.58% [at 11.4 µM] (inactive). Still for that read-out and setting: as for `CC(C)CCn1c(Oc2ccccc2Cl)nc2c1c(=O)n(C)c(=O)n2C`, the figure is -16.4% (inactive); as for `Cc1ccc(OCCNC(=O)c2cc(-n3cnnc3)ccc2Cl)cc1C`, 29.2% (inactive).

For `CCCCNCCOCCOc1ccc(C)cc1[N+](=O)[O-]`, the AC50 is 2 µM (active).

Regarding `c1ccc(-c2nc(N3CCCCCC3)nc(-n3ccnc3)n2)cc1`, the AC50 was 14.1 µM (active). The same measure, in the same setting: as for `CN(C)C(=O)c1ccc(-c2cncnc2N2CCNCC2)cc1`, the figure is 7.94 µM (active).

Consider `NC(N)=NNC(=O)C(=O)O`, for which the activity, negative = inhibition was 7.44% [at 11.4 µM] (inactive).

With `COc1cccc(-c2nnc3n2N=C(C(C)(C)C)CS3)c1`, the “activity, negative = inhibition” value is -19% (inactive). Same read-out and setting: the same measure for `Cc1ccc(CNC(=O)Cc2csc(Nc3nc(=S)[nH]c4ccccc34)n2)cc1`: -28.3% (inactive). In the case of `COc1cc(/C=C2\SC(=S)N(Nc3ccccc3)C2=O)cc(OC)c1OC`, the “activity, negative = inhibition” value is -10.3% (inactive). Same read-out and setting: the same measure for `COc1ccccc1N/C(=N/S(=O)(=O)c1ccc(C)cc1)c1ccc(Cl)cc1`: -25% (inactive); for `COC(=O)c1ccccc1NC(=O)c1ccc(COc2ccc(C)c(C)c2)o1`: -19.6% (inactive). Same read-out and setting: as for `CO[C@H]1COC(=O)C/C=C\[C@H](C)[C@@H](NS(=O)(=O)c2ccc(C)cc2)COC(=O)CCC[C@@H]1C`, the figure is 8.76% [at 11.4 µM] (inactive). For the compound `CCOC(=O)c1[nH]c2cc(OC)c(OC)cc2c1NC(=O)c1nonc1C`, the “activity, negative = inhibition” value was -3.37% (inactive). Consider `Nc1ncnc2c1ncn2C[C@@H](O)C(=O)O`, for which the activity, negative = inhibition was 10.9% [at 11.4 µM] (inactive). On the same count and under the same terms, as for `N#CC(CC(=O)O)=C(c1ccccc1)c1ccccc1`, the figure is 9.93% [at 11.4 µM] (inactive).

For the compound `CN(C)c1cc(=O)n2c(n1)SCCC2`, the “activity, negative = inhibition” value is -8.3% (inactive). Still for that read-out and setting: the same measure for `CCOC(=O)c1c(-c2ccc(C)cc2)csc1NC(=O)C1CC=CCC1C(=O)O` (stereo not drawn): -18.1% (inactive); for `CC(=O)OC[C@@H]1O[C@H](C/C=N\OC[C@@H](C)[C@H](OCc2ccccc2)C(C)C)C=C[C@@H]1OC(C)=O`: -1.74% [at 11.4 µM] (inactive). Take `CC(NC(=O)C1(C)CC1(Br)Br)C(C)(C)C` (stereo not drawn): the “activity, negative = inhibition” value was 4.92% (inactive). The same measure, in the same setting: the same measure for `CC(C)COP(=O)(c1ccc(N(C)C)cc1)C(O)c1ccccc1F` (stereo not drawn): 3.33% (inactive); for `Cc1cc(C)cc(C(=N)c2ccccc2Cc2cccc3ccccc23)c1`: 5.99% [at 11.4 µM] (inactive); for `CCOC(=O)C1=C(C)NC(C)=C(C(=O)OC)[C@@H]1c1cccc([N+](=O)[O-])c1`: -12% [at 25.6 µM] (inactive).

For orientation: AC50 means the midpoint of the concentration-response curve, whichever way the signal moves.
